Several values for one entry are separate records, joined by “and”; a condition that tells them apart may be missing. Identical values can stand only once. This is part of a sample that, as a whole, favours compounds with a hit. Of some 83,000 tested, about 20% had one in any assay.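 Treatment: one concentration, 48 hours, 96-well format. Scoring: percent growth, with anything below 10 considered active.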 Activity calls are given as the source filed them.
tested on: HCT-15 colon; experiment: NCI-60 one-dose screen, 48 h (100 = growth as untreated, 0 = no growth, -100 = all killed); details: 10 µM unless noted

| Compound | growth |
| --- | --- |
| CC(=O)OC(C)C(=O)NCC(C)O (stereo unspecified) | 100% (inactive) |
| Nc1cc(N)c(N)cc1N | 54.2% (inactive) |
| c1ccc(CNCCNCc2ccccc2)cc1 | 101% (inactive) |
| CC(=O)NCC(=O)c1ccc([N+](=O)[O-])cc1 | 111% (inactive) |
| Oc1ccc(Cc2ccccc2Cl)c(O)c1 | 97.2% (inactive) |
| COc1ccc(Nc2ccc3ccccc3c2)cc1 | 78.2% (inactive) |
| Cc1cc(-c2ccc(N=Nc3ccc4c(S(=O)(=O)O)cc(S(=O)(=O)O)c(N)c4c3O)c(C)c2)ccc1N=Nc1ccc2c(S(=O)(=O)O)cc(S(=O)(=O)O)c(N)c2c1O | 96.6% (inactive) |
| CCCCCCCCCCCCCCCc1ccc(N)c(OC2OC(CO)C(O)C(O)C2O)c1 (stereo unspecified) | 98.4% (inactive) |
| CC1=C/C(O)CC(=O)Cc2nc(co2)C(=O)N2CCC=C2C(=O)OC(C(C)C)C(C)/C=C\C(=O)NC/C=C\1 (stereo unspecified) | 90.1% (inactive) |
| Cl | 102% (inactive) |
| CCCCOC(=O)/C=C\C(=O)NC(N)=O | 90.8% (inactive) |
| Cn1cnc([N+](=O)[O-])c1Sc1ncn[nH]1 | 107% (inactive) |
| CCCCCCCCCCCCCCCCC(C(=O)O)C(O)(CC(=O)O)C(=O)O (stereo unspecified) | 105% (inactive) and 66.4% (inactive) |
| CCc1cc(C)cc(O)c1 | 111% (inactive) |
| c1ccc2c(c1)OC1OC2Oc2ccccc21 | 98.1% (inactive) |
| CC(C)NC(=O)N/C=C(\C#N)C(N)=O | 101% (inactive) |
| O=[N+]([O-])c1cccc(SSc2cccc([N+](=O)[O-])c2)c1 | 91.9% (inactive) |
| CC(C)C(C)(C)c1ccc(O)cc1 | 105% (inactive) |

| Compound | growth |
| --- | --- |
| ClCCOCCOc1ccc(C2CCCCC2)cc1 | 105% (inactive) |
| Cc1cc2ccccc2cn1 | 104% (inactive) and 105% (inactive) |
| N#CC(C#N)N=Nc1ccc(Cl)cc1 | 15.1% (inactive) |
| O=CN1CCCCC1 | 106% (inactive) |
| C/C(=C\c1ccccc1)c1ccccn1 | 103% (inactive) |
| OC1COC(OCc2ccccc2)C(O)C1O (stereo unspecified) | 98% (inactive) |
| OCC1OC(O)C(O)C(O)C1O (stereo unspecified) | 97.2% (inactive) |
| COc1ccc(C(=O)CC(c2ccccc2)C(C#N)c2ccccc2)cc1 (stereo unspecified) | 96.5% (inactive) |
| NC1CCC(C(=O)O)CC1 (stereo unspecified) | 106% (inactive) and 98.9% (inactive) |
| Nc1ccc2c(O)cc(S(=O)(=O)O)cc2c1 | 104% (inactive) and 105% (inactive) |
| CN1CNC(=O)NC1 | 109% (inactive) and 101% (inactive) |
| COc1ccc(N/C=C/C2=[N+](C)c3ccccc3C2(C)C)c(OC)c1 | 99.3% (inactive) |
| N#CC(C#N)N=Nc1cc(Cl)ccc1Cl | 101% (inactive) |
| Nc1nc(N)c2[nH]cnc2n1 | 107% (inactive) |
| Cc1cc(-c2cc(C)c(O)c(C)c2)cc(C)c1O | 70.8% (inactive) |
| Fc1ccc([I+]c2ccc(F)cc2)cc1 | 94.3% (inactive) |
| COc1cc(C(O)C2C(=O)OCC2C2(c3ccc4c(c3)OCO4)SCCCS2)cc(OC)c1OC (stereo unspecified) | 96.6% (inactive) |
| OCCN1CCCCCCC1 | 91.4% (inactive) |

Reference: PubChem BioAssay (NCI)
